We go through 64 compounds from PubChem BioAssay AID598 (SRMLSC, 2007).

The whole screen tested about 85,000 compounds, of which about 5,100 (6%) were called active.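 Rule for the calls: active = viability at or below 40%; inactive = viability above 40%.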 Only a selection was taken, and actives are over-represented in it overall.

The nature of the assay: proliferation blockers of H69AR lung cancer cells, primary screen, cell-based, human, 86K library (AID 598).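 Note: multidrug resistant small cell line overexpressing MRP-1 efflux transporter; 100% = mean luminescence of untreated control wells.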 The conditions noted are these: H69AR lung tumor viability, ATP luminescence, 72 h; at 10 µM; active compounds read low.
By viability is commonly meant a read-out of living cells in per cent, often relative to untreated cells. In the case of `O=C(Nc1ccon1)c1sc2ccccc2c1Cl`, the viability is 88.1% (inactive).
In the case of `COCCOC(=O)C1=C(C)NC(=O)CC1c1cc2c(cc1Br)OCO2` (centres undefined) it was 97.1% (inactive); in that of `O=C1CCCCC(=O)c2ccccc2N1`, 102% (inactive).
With `CCOc1ccc2nc(NC(=O)CSc3nc4c(c(=O)n(C)c(=O)n4C)n3CC)sc2c1` the figure was 14.9% (active); with `COc1ccc(C(C#N)N2N=C(C)CC2(C)C)cc1` (centres undefined), 104% (inactive).
With `COC(=O)Cn1nc(-c2ccccc2)c2cc(Cl)ccc21` the figure was 98.3% (inactive); with `O=C(COC(=O)c1ccc(S(=O)(=O)N2CCc3ccccc3C2)cc1)NC(=O)NCc1ccco1`, 18.3% (active); with `CCOc1cc(NC(=O)c2cnccn2)c(OCC)cc1NC(=O)c1ccc(C)cc1`, 110% (inactive).
`CCOC(=O)c1sc(NC(=O)CCN2CCOCC2)c(C(=O)OCC)c1C`: the viability was 45.7% (inactive).
Regarding `C#CCN(N(C)c1ncc(C(F)(F)F)cc1Cl)S(=O)(=O)c1ccc2ccccc2c1`, the viability was 84% (inactive).
Regarding `Cc1ccccc1-n1nc(C)c2cc(C(=O)NC3CC3)sc21`, the viability is 66.4% (inactive).
Take `Cc1sc2nc(SCC(N)=O)n(C)c(=O)c2c1C`: the viability was 84.1% (inactive).
With `COc1ccc(-c2nnco2)cc1OC` the figure was 107% (inactive); with `CC1=C/C(=N\OS(=O)(=O)c2ccccc2)C=CC1=O`, 0.69% (active); with `C=CCn1c(SCC(=O)NCc2ccccc2)nnc1-c1cc(Br)ccc1O`, 87.8% (inactive).
`CCOC(=O)C1CCCN(C(=O)CN(c2ccc(OC)cc2)S(=O)(=O)c2c(C)noc2C)C1` (centres undefined): the viability was 78.5% (inactive).
With `Cc1cccc2nc(CSc3nc4[nH]ncc4c(=O)n3-c3cccc(Cl)c3)cc(=O)n12` the figure was 41.8% (inactive); with `COC(=O)Nc1ccc(S(=O)(=O)N2CCN(CCN3C(=O)C4C5C=CC(C5)C4C3=O)CC2)cc1` (centres undefined), 79.9% (inactive); with `Cc1ccc(Cc2c(C)nc3nc(SCC(=O)NCCN4CCOCC4)nn3c2C)cc1`, 93.9% (inactive).
`CC(C)OC(=O)CN1C(=O)C(=O)c2ccccc21`: the viability is 13.1% (active).
In the case of `Cc1ccc(NS(=O)(=O)c2c(C)[nH]c(=O)[nH]c2=O)cc1C` it was 112% (inactive); in that of `CC(=O)OC(C(=O)NC1CCCCC1)c1ccccc1` (centres undefined), 92.1% (inactive); in that of `CCN1CCN(Cc2c(O)ccc3c(=O)c(-c4ccc(OC)c(OC)c4)c(C(F)(F)F)oc23)CC1`, 104% (inactive).
In the case of `Cc1cccc(NC(=O)c2sc3nc4c(c(-c5ccco5)c3c2N)CCC4)c1` it was 78.6% (inactive).
Take `Oc1c(Cl)cc(Cl)c(Cl)c1Cc1c(O)c(Cl)cc(Cl)c1Cl`: the viability is 13.5% (active).
With `O=C(Nc1cccc(F)c1)c1ccc(S(=O)(=O)N2CCCC2)cc1` the figure was 84.8% (inactive).
For `CCc1ccc(CNC(=O)C2CC(=O)N(CCc3ccc(C)cc3)C2)cc1` (centres undefined), the viability was 99.5% (inactive).
With `Cc1ccccc1N1CCN(CCCOc2ccc3c(C)cc(=O)oc3c2)CC1` the figure was 58.7% (inactive); with `CCOC(=O)c1cnc(SC)nc1Sc1ccc(Cl)cc1Cl`, 85.4% (inactive).
With `C#CCN1C(=O)C(O)(CC(=O)c2cc(OC)ccc2OC)c2ccccc21` (centres undefined) the figure was 17.6% (active); with `CC1(C)Cc2cccc(OCC(N)=O)c2O1`, 102% (inactive); with `OC(c1ccccc1)c1nccn1Cc1ccccc1` (centres undefined), 94.2% (inactive).
With `CC(C)(C)c1nc2ccccc2c(=O)n1N1C(=O)c2ccccc2C1=O` the figure was 63.5% (inactive).
Take `CO/N=C(/CS(=O)(=O)c1ccc(Br)cc1)c1ccc(OC)cc1`: the viability was 31.4% (active).
In the case of `COc1ccc(C)cc1NC(=O)CCS(=O)(=O)c1cccc2nonc12` it was 89% (inactive); in that of `CCOC(=O)c1c(C)nc2c(c1C)c(=O)oc1ccccc12`, 98.3% (inactive).
In the case of `OC(COc1ccc2ccccc2c1)Cn1cncn1` (centres undefined) it was 88.4% (inactive); in that of `Cc1csc(NC(=O)NC2(C(F)(F)F)Oc3ccccc3O2)n1`, 22.9% (active); in that of `Cc1ccc(O/C=C2\OC(=O)c3ccccc32)cc1`, 89.6% (inactive).
In the case of `CC/S(CC1CC1(Cl)Cl)=N\S(=O)(=O)c1ccc(C)cc1` (centres undefined) it was 76.7% (inactive); in that of `COc1cc2c(cc1OC)C(C(C)C)=NC(C)(C)C2`, 88.9% (inactive); in that of `CC(C)c1ccc(NC(=O)NC2CCCCC2)cc1`, 25.6% (active).
Regarding `CCN(CC)C(=O)CSc1ncnc2c1cnn2-c1ccccc1`, the viability is 86.5% (inactive).
In the case of `Oc1ccc(-c2csc(Nc3cccnc3)n2)cc1` it was 54.4% (inactive); in that of `O=C(Nc1ccc(-c2nnc(-c3ccccc3)o2)cc1)c1ccc(Br)o1`, 39.8% (active); in that of `Cc1cc(NC(=O)CSc2nnc(-c3ccc(Cl)s3)o2)no1`, 96.5% (inactive).
Consider `N/C(=N\OC(=O)Nc1ccc(Cl)c(Cl)c1)c1ncc(C(F)(F)F)cc1Cl`, for which the viability was 19.4% (active).
With `COc1ccc(CN(CC(=O)NC2CCCC2)C(=O)CCC(=O)Nc2cc(C)on2)cc1` the figure was 96.3% (inactive); with `COc1cccc(N(CC(=O)NCCSc2ccccn2)S(C)(=O)=O)c1`, 95.5% (inactive).
`CCOC(=O)c1cnn(Cc2ccccc2Cl)c1N`: the viability is 96.2% (inactive).
Turning to `Cc1cc(C)c2c(n1)nn1c(N3CCOCC3)cc(C)nc21`, the viability is 72.3% (inactive).
With `Cc1ccc(C)c(N(CC(=O)NCc2ccco2)C(=O)CCC(=O)Nc2ccccn2)c1` the figure was 98.1% (inactive); with `Cc1ccc(CCN2CC(C(=O)O)CC2=O)cc1` (centres undefined), 91.7% (inactive).
As for `CCOC(=O)C1=C(CSc2nnnn2C)N(C)C(=O)NC1c1ccccc1` (centres undefined), the viability is 93.1% (inactive).
`COC(=O)c1sccc1-n1cccc1C(=O)C(=O)N1CCCCC1`: the viability is 95.1% (inactive).
With `CCc1ccc(CNC(=O)CCc2nc(-c3cccs3)no2)cc1` the figure was 98.2% (inactive); with `CCC(=O)Nc1ccc(C(=O)Nc2cccc(OC)c2)cc1`, 64.6% (inactive).
In the case of `CCCc1nc2ccccc2c(C(=O)OCc2nnc(-c3cc(OC)c(OC)c(OC)c3)o2)c1CC` it was 50.2% (inactive).
With `COc1ccc(-c2nc(-c3ccccc3)no2)c(OC)c1` the figure was 69.4% (inactive); with `Cc1cc(NC(=O)c2cc(-c3cccs3)on2)nn1Cc1ccc(Cl)cc1`, 26.1% (active).
As to `CC1CCC(N2CC(=O)N(Cc3ccc4c(c3)OCO4)C(c3ccc(F)cc3)C2=O)CC1` (centres undefined), the viability was 100% (inactive).
With `CCOCCCNC(=O)C(NC(=O)CNC(=O)c1ccccc1)c1ccc(C)cc1` (centres undefined) the figure was 101% (inactive); with `CCn1cc(C(=O)NC2CCCCCC2)c(=O)c2cc(S(=O)(=O)N3CCCCC3)ccc21`, 30.1% (active); with `COc1ccc(CCNS(=O)(=O)c2ccc(Cl)s2)cc1OC`, 93% (inactive).
